Source: PubChem BioAssay (National Center for Advancing Translational Sciences (NCATS))
TGFb SMAD3 inh = inhibitors of TGF-b signaling | HepG2 CAGA-GFP TGF-b/SMAD3 reporter, GFP fluorescence, 18 h; TGF-beta stimulated, 500 pg/mL final | Potency, µM (series often up to 46.1 µM), for inactives: at the highest dose activity, negative = inhibition, actives largely listed as inhibitors | 1.2% of 410,000 active | AID 588855; also: % is scaled to controls: 0 for no effect and ±100 for the full control effect; nearly all actives have a fitted effect of over 65% in size
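GFP signal (ex488/em500-530) from TGF-beta-stimulated HEPG2 CAGA-GFP cells, 500 pg/mL final, 18 h at 37 degrees C in DMEM plus 1% FBS, normalized to unstimulated and DMSO-stimulated controls.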
HepG2 tox = counter-screen for TGF-b inhibitors: cytotoxicity in HepG2 cells. HepG2 CAGA-GFP viability, ATP luminescence, 18 h. Potency, µM (titrated, usually from 46.1 µM), inactives show at the highest dose activity change, negative = cytotoxicity, usual class: cytotoxic. 0.76% of 410,000 active. AID 588856
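CellTiter-Glo luminescence gave cytotoxicity after 18 hours at 37 degrees C. The cells were HepG2 CAGA-GFP in 1% FBS DMEM, stimulated with 500 pg/mL TGF-beta after compound addition. %Activity was normalised to no-cell wells (complete cell-killing) and DMSO (no toxicity), and curves were fitted and classified.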
ATXN2 expr inh = ATXN2 expression inhibition; HEK-293 ATXN2-luciferase reporter, luminescence, 24 h; Potency, µM (series often up to 57 µM), inactives show top-dose activity change, negative = inhibition, most hits filed as inhibitors; 0.72% of 360,000 active; AID 1745845; also: % is scaled to controls: 0 for no effect and ±100 for the full control effect; nearly all actives have a fitted effect of over 55% in size
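qHTS (up to 57 uM final) was run with 24 h compound exposure of reporter cells at 37 °C. Each well was multiplexed: SteadyGlo luminescence measured ATXN2-luciferase expression after a fluorogenic Gly-Phe-AFC viability readout (25 uM final).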
TDP1 cell CPT = growth inhibition of DT40 Tdp1-/-;hTDP1 cells with camptothecin (screen for TDP1 inhibitors). 12% of 420,000 active. Potency, µM (titrated, usually from 46.2 µM), without a hit: top-dose activity change, negative = growth inhibition, most hits filed as inhibitors. chicken DT40 Tdp1-/-;hTDP1 cells + 20 nM CPT, ATP luminescence, 48 h. AID 686979; also: % is scaled to controls: 0 for no effect and ±100 for the full control effect; nearly all actives have a fitted effect of over 55% in size
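Chicken DT40 Tdp1-/- cells stably complemented with human TDP1 were seeded at 400 cells/well in medium containing 20 nM camptothecin, exposed to pin-transferred compounds, and grown at 37 °C for at least 48 hr. Viability was read as ATP luminescence.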
ATXN viability = reduces viability in counter-screen for ATXN expression inhibitors | 0.49% of 400,000 active | AID 651635 | S2 cells (HEK-293 line with an ATXN2-luciferase reporter) viability, CellTiter-Fluor protease fluorescence, 24 h | Potency, µM (series often up to 56.7 µM), usual class: cytotoxic; also: nearly all actives have a fitted effect of over 40% in size
TDP1 cell noCPT = qHTS for Inhibitors of human tyrosyl-DNA phosphodiesterase 1 (TDP1): qHTS in cells in absence of CPT; DT40 Tdp1-/- hTDP1 cells, no CPT, ATP luminescence, 48 h; Potency, µM (titrated, usually from 46.2 µM), without a hit: at the highest dose activity change, negative = growth inhibition, usual class: inhibitors; 15% of 420,000 active; also: % is scaled to controls: 0 for no effect and ±100 for the full control effect; nearly all actives have a fitted effect of over 55% in size
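Cells were dispensed at 400 per well, compounds added by pin tool, plates incubated ≥48 hr at 37 °C, then CellTiter-Glo added for 30 min at room temperature before luminescence reading. Line: DT40 Tdp1-/- complemented with hTDP1; camptothecin omitted.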
* hit, by the source's call; i = inactive; ? = inconclusive; . = not tested or not shown; [ ] = remark or other dose. Shown are actives, neighbours in structure and some others; about 17% of the full set was active somewhere. Calls follow the shape of the dose curve; as a rule, active = well fitted curve in the direction sought with a large enough effect; inconclusive = small, poorly fitted or top-dose-only effect, or another doubt; inactive = no such curve, though single readings can be large; an effect the other way counts as inactive or inconclusive. Potency is read from the fitted curve at half-maximal effect.

SMILES	TGFb SMAD3 inh	HepG2 tox	ATXN2 expr inh	TDP1 cell CPT	ATXN viability	TDP1 cell noCPT
CC(=O)N1c2ccc(S(=O)(=O)N3CCC(C(=O)NCc4ccc(C)cc4)CC3)cc2CC1C (stereo unspecified)	?	-28%	-7%	?	i	-15%
CC(C)NC(=S)N=Nc1c(O)[nH]c2ccc(C(C)C)cc12	?	-14%	.	5.8µM*	3.5µM*	5.2µM*
COc1ccccc1C1CN(CCNC(=O)[C@@H]2CSC(=O)N2)Cc2ccccc2O1 (stereo partly specified)	.	.	.	-1%[9.04 µM]	i	-16%
COc1ccc(-c2[nH][nH]c(=O)c2NC(=O)c2ccccn2)cc1	4%	0%	5%	-25%	i	5%
CCOC(=O)c1sc(NC(=O)c2cc3nc(-c4ccccc4)cc(C(F)(F)F)n3n2)c(C(=O)OCC)c1C	5%	0%	8%	-20%	i	-20%
O=[N+]([O-])c1ccc(S(=O)(=O)CC(CN2CCOCC2)N2CCOCC2)cc1 (stereo unspecified)	-4%	-14%	18%	?	?	?
Cc1ccc(C)c(OCCC(=O)OCC(=O)Nc2cccnc2Cl)c1	5%	-11%	-10%	15µM*	i	?
O=C(CSc1ncnc2c1oc1ccccc12)N1CCN(c2ccccc2)CC1	-4%	-14%	.	?	.	29µM*
Cn1c(=O)n(C)c2cc([N+](=O)[O-])c(N3CCN(S(C)(=O)=O)CC3)cc21	-7%	-4%	13%	27%	i	-24%
CC(=O)c1c(C)[nH]c(C(=O)OC(C)C(=O)NC2CCCCC2)c1C (stereo unspecified)	2%	-18%	.	-20%	i	?
Cc1cc(C)c(OCCn2ccnc2)c(C)c1	-7%	4%	18%	6.5µM*	i	5.2µM*
COc1ccc(NC(=O)c2sc3ncnc(N4CCN(c5ccccn5)CC4)c3c2C)cc1Cl	?	6%	?	21µM*	i	5.8µM*
Cc1c(C(=O)OCc2ccc(F)cc2)sc2nc3n(c(=O)c12)CCC3	-1%	1%	2%	-8%	i	?
COc1ccc(CN(Cc2ccco2)C(=O)COc2ccccc2Cl)cc1	-36%	-30%	.	?	.	23µM*
O=C(CN(c1ccc(Cl)c(Cl)c1)S(=O)(=O)c1ccccc1)N1CCc2ccccc2C1	1%	-2%	-25%	?	i	29µM*
Clc1ccc(CNc2nc3ccccc3c3nc(-c4cccnc4)nn23)cc1	3%	5%	5%	-21%	i	?
CCSc1cc(N2CCOCC2)nc(-c2ccccc2)n1	-1%	-7%	5%	-8%	i	-6%
O=C(CCC1N=C2c3ccccc3N=C(SCC(=O)Nc3ccc(F)cc3)N2C1=O)NCc1cccs1 (stereo unspecified)	79%	-16%	.	15µM*	.	15µM*
COc1cc(CN2CCN(Cc3ccc(SC)cc3)CC2)cc(OC)c1O	-10%	-2%	-9%	-21%	i	-18%
COc1ccc(S(=O)(=O)N2N=C(C)Oc3ccccc3C2=O)cc1	-4%	2%	-10%	2.9µM*	?	2.9µM*
COc1ccc(Cl)cc1NC(=O)c1c(C(=O)Nc2cccc(C)c2C)sc2nc(C)cc(=O)n12	12%	2%	6%	?	i	21µM*
CCN(CC(=O)Nc1ccc2c(c1)OCCO2)CC(=O)Nc1ccccc1C(F)(F)F	-8%	5%	6%	-28%	i	-23%
Cc1ccc(C(C)C)c(OCCn2ccnc2C)c1	-7%	-4%	-4%	16µM*	i	23µM*
